From PubChem BioAssay come the findings set out here.

Active and inactive are the calls of the source.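 The calls were made as follows, unless noted: active = fluorescence slope after compound addition differing from the mean of all screened samples at 99.7% confidence, in either direction; inactive = the rest.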

The nature of test [1]: inhibitors of TNFa-induced NFkB p65 translocation, primary screen, imaging, HUVEC, MLSMR starter and 10KST1 sets (AID 438;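 active = inhibition above 20% together with a positive visual image hit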;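 also: compound added about 3h40 before a 20 min TNFalpha stimulation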;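 as to inhibition: signal is the nuclear over cytoplasmic p65 intensity ratio per well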). Conditions: HUVEC TNFa-induced p65 nuclear translocation; cell count: measured here: nuclei count (cytotoxicity indicator), at 2.08 µM; inhibition: at 2 µM, stronger effect = higher value, 0% TNFa-plus-vehicle, 100% no-TNFa wells.
Test [2] can be described thus: reduction of polyQ htt aggregates in cells – imaging, exon1htt(103Q)mCFP cells, high-content imaging, primary screen (AID 483;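 active = visual image review flags a hit and inhibition of aggregation exceeds 20%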;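 also: compound exposure lasted 3 days before fixation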;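 as to nuclei count: percent of the per-plate median nuclei count of sample wells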). To be noted: exon1htt(103Q)mCFP cell line, aggregate imaging, at 2 µM; inhibition of aggregation: stronger effect = higher value; nuclei count: measured here: cell count, toxicity.
The nature of test [3]: endothelial E-selectin expression blockers – imaging, HUVEC, immunofluorescence, MLSMR starter and 10KST1 sets, primary screen (AID 487;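 active = visually confirmed hit in the image check and inhibition above 20%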;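 as to inhibition: signal is fraction of cell area covered by stained E-selectin grains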;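 as to nuclei count: 100% = median nuclei count of all wells on the same plate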). To be noted: HUVEC TNFalpha-induced E-selectin immunofluorescence imaging, at 2 µM; inhibition: stronger effect = higher value; nuclei count: measured here: cell number, toxicity.
Test [4] deals with Voltage-gated potassium channel subunit beta-2 (Rattus norvegicus) (UniProt P62483). As to the kind of experiment: inhibitors of rat Kvbeta2 reductase activity – biochemical, NADPH fluorescence, primary screen (AID 622;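 active = fluorescence slope higher than the sample average by over 3 SD, cut at about -0.22 in these data, passing the limit was not always enough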;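 also: slope of raw intensity against log time taken from 70 to 1610 s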). Conditions: recombinant KvBeta, 4-cyanobenzaldehyde reduction, at 10 µM, stronger effect = higher value.
Voltage-gated potassium channel subunit beta-2 (Rattus norvegicus), sequence (P62483 whole entry, looked up): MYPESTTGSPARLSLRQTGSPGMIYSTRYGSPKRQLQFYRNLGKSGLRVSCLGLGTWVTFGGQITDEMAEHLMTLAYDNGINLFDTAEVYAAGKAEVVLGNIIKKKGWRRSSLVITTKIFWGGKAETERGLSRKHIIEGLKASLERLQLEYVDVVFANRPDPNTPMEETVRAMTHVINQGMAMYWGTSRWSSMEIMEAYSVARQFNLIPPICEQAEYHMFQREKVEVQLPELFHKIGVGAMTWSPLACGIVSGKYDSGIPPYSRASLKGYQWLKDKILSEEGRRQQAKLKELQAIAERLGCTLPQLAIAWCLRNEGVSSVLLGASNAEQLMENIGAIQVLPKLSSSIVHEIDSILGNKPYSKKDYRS
For test [5] the target is unchanged. The experiment in a line: enhancers of rat Kvbeta2 NADPH turnover – biochemical, NADPH fluorescence, primary screen (AID 623;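 active = NADPH fluorescence slope more negative than the mean of all samples by about 3 SD, 99.7% confidence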;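 also: fluorescence intensity change per second fitted from 20 to 320 s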). To be noted: Recombinant KvBeta, NADPH fluorescence decrease slope, 10 min; at 10 µM; stronger effect = lower value.
Test [6] deals with Alpha-2C adrenergic receptor (Homo sapiens) (UniProt P18825). The experiment in a line: compounds altering alpha2C-coupled GIRK flux – cell-based, HEK293 alpha2C/GIRK1/2, thallium flux, primary screen (AID 624).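 Also: slope of fluorescence ratio to pre-addition baseline per second over 15 to 24 s.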 To be noted: thallium flux BTC fluorescence, at 10 µM, actives lie on both sides.
Alpha-2C adrenergic receptor (Homo sapiens), sequence (P18825 whole entry, looked up): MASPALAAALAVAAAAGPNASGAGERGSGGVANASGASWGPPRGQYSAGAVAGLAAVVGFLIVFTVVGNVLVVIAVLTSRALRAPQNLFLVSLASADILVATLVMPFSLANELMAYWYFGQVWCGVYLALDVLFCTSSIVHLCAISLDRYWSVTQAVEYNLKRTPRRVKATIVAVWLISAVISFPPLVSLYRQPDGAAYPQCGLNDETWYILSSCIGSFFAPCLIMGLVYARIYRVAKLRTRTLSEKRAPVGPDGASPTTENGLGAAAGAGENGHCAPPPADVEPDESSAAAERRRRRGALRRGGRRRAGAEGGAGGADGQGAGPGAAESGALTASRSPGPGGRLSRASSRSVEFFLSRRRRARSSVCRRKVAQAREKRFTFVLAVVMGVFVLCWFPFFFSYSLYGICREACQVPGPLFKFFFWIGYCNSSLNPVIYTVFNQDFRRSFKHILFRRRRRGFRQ
Test [7] can be described thus: blockers of RIG-like receptor reporter activation – cell-based, Sendai virus stimulus, luciferase, 10K MLSCN set, TLR/RLR signaling modifier project, primary screen (AID 602276;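 active = inhibition at or above 50% at 10 µM; inactive = inhibition below 50%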;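 also: firefly luciferase from ISG56 promoter only with Renilla not read in this screen; 0% = Sendai virus plus DMSO and 100% = medium plus DMSO without virus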). To be noted: HEK293 RL24 IRF3 luciferase reporter, at 10 µM, stronger effect = higher value. (In general: In a reporter assay the amount or activity of a reporter protein is the signal.)
Test [8] is described as follows: TLR3 IRF3 reporter activation blockers – cell-based, poly I:C stimulus, luciferase, 10K MLSCN set, primary screen (AID 602277;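 active = inhibition of the reporter signal at or above 50%; inactive = inhibition below 50%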). Conditions: HEK293-TLR3 RL24 IRF3 luciferase reporter, at 10 µM, stronger effect = higher value.

One may read the inhibition as the relative decrease from the control value, in per cent. For the molecule `Cc1cc(C)cc(N2C(=O)CC(N3CCOCC3)C2=O)c1` (stereo not given), the cell count in test [1] is 459. Besides, the inhibition in test [1] was 3% (inactive); in test [3] it was 38.6% (inactive); in test [7], 13.8% (inactive); in test [8], 32.5% (inactive). Further, in test [2], the inhibition of aggregation was -4.9% (inactive). Further, the values for the nuclei count in test [2] and in test [3] were 105% and 98.8%, respectively. In addition, the fluorescence slope in test [4] was -0.355 (inactive). In addition, the NADPH fluorescence slope in test [5] is 3e-05 (inactive). Besides, the slope in test [6] was 0.00693 (inactive).
For the molecule `COc1ccc(NC(=O)CN(c2cc(C)cc(C)c2)S(=O)(=O)c2c(C)noc2C)cc1OC`, the cell count in test [1] was 753. The inhibition was -1.7% (inactive) in test [1], -8.7% (inactive) in test [3], 15.1% (inactive) in test [7] and 38% (inactive) in test [8]. The inhibition of aggregation in test [2] is -15.7% (inactive). Besides, the nuclei count stood at 116% in test [2] and 117% in test [3]. Moreover, the fluorescence slope in test [4] is -0.551 (inactive). Besides, the NADPH fluorescence slope in test [5] is -2.2e-05 (inactive). Besides, in test [6], the slope is 0.00583 (inactive).
On to `CCn1c(SCC(=O)Nc2cc(NC(C)=O)ccc2OC)nnc1-c1ccccn1`, for which, in test [1], the cell count was 630. In addition, the inhibition in test [1] is 6.5% (inactive); in test [3], 51.6% (inactive); in test [7], 10.3% (inactive); in test [8] it was 8.37% (inactive). In addition, the inhibition of aggregation in test [2] was 3.4% (inactive). The nuclei count in test [2] worked out at 89.9%; in test [3], 92.7%. Moreover, the fluorescence slope in test [4] is -0.541 (inactive). In addition, in test [5], the NADPH fluorescence slope was 1.5e-05 (inactive). Further, the slope in test [6] was 0.00559 (inactive).
In the case of `CN1/C(=C\C(=O)Nc2cccnc2)c2ccccc2CC1(C)C`, the cell count in test [1] was determined as 360. The inhibition was -5% (inactive) in test [1], -31.3% (inactive) in test [3], 18.7% (inactive) in test [7] and 19.4% (inactive) in test [8]. Moreover, the inhibition of aggregation in test [2] was -8.4% (inactive). For the same molecule, the nuclei count was 91.1% in test [2] and 117% in test [3]. For the same molecule, the fluorescence slope in test [4] is -0.401 (inactive). Also, in test [5], the NADPH fluorescence slope is -4.2e-05 (inactive). In addition, the slope in test [6] is 0.00677 (inactive).
With `CCOC(=O)CSc1ncnc2c1cnn2-c1ccc(C)cc1`, the cell count in test [1] came out at 296. The inhibition was 2.4% (inactive) in test [1], -3.4% (inactive) in test [3], 22.8% (inactive) in test [7] and 21.8% (inactive) in test [8]. In addition, in test [2], the inhibition of aggregation was -24.2% (inactive). Besides, the nuclei count was 108% in test [2] and 129% in test [3]. The fluorescence slope in test [4] was -0.581 (inactive). Besides, the NADPH fluorescence slope in test [5] was -2e-05 (inactive). Besides, the slope in test [6] was 0.00447 (inactive).
For `N=c1c(C(=O)NCc2ccc3c(c2)OCO3)cc2c(=O)n3ccccc3nc2n1Cc1cccnc1`, the cell count in test [1] is 690. Moreover, the inhibition is -5.2% (inactive) in test [1], -18.5% (inactive) in test [3], 13.3% (inactive) in test [7] and 23.4% (inactive) in test [8]. Also, in test [2], the inhibition of aggregation is -21.7% (inactive). The nuclei count turned out to be 72.7% in test [2] and 109% in test [3]. In test [4], the fluorescence slope is -0.427 (inactive). For the same molecule, in test [5], the NADPH fluorescence slope is 3.2e-05 (inactive). Further, the slope in test [6] was 0.00617 (inactive).
For `Cc1c(-n2c(CN3C(=O)c4ccccc4C3=O)nc3ccccc3c2=O)c(=O)n(-c2ccccc2)n1C`, the cell count in test [1] amounted to 407. For the same molecule, the inhibition is -8.4% (inactive) in test [1], 77.1% (inactive) in test [3], 5.03% (inactive) in test [7] and 24.9% (inactive) in test [8]. Besides, in test [2], the inhibition of aggregation is -10.1% (inactive). Besides, the nuclei count in test [2] is 115%; in test [3] it was 95.8%. In test [4], the fluorescence slope was -0.619 (inactive). Further, the NADPH fluorescence slope in test [5] was 1.1e-05 (inactive). For the same molecule, the slope in test [6] was 0.00583 (inactive).
Consider `O=S(=O)(NCc1cn2ccccc2n1)c1cc(F)ccc1F`, for which, in test [1], the cell count was 282. In addition, the inhibition is 4.3% (inactive) in test [1], 9.5% (inactive) in test [3], -0.696% (inactive) in test [7] and 8.79% (inactive) in test [8]. The inhibition of aggregation in test [2] was 19.7% (inactive). For the same molecule, the nuclei count in test [2] is 78.5%; in test [3], 88.5%. In addition, the fluorescence slope in test [4] is -0.287 (inactive). Moreover, in test [5], the NADPH fluorescence slope was -5.3e-05 (inactive). Also, the slope in test [6] is 0.00441 (inactive).
With `COc1ccc(-c2cc(C(F)(F)F)n3nc(C(=O)N4CCOCC4)nc3n2)cc1`, the cell count in test [1] is 620. The inhibition in test [1] is 11.1% (inactive); in test [3], 41.9% (inactive); in test [7], 10.8% (inactive); in test [8], 15.3% (inactive). Further, the inhibition of aggregation in test [2] is -19.6% (inactive). The nuclei count in test [2] is 103%; in test [3], 102%. Moreover, the fluorescence slope in test [4] was -0.172 (inactive). The NADPH fluorescence slope in test [5] is -5.6e-05 (inactive). For the same molecule, in test [6], the slope is 0.00494 (inactive).
Regarding `CCN(C(=O)CCc1nc(-c2ccccc2F)no1)c1cc(OC)ccc1OC`, the cell count in test [1] worked out at 403. Further, the inhibition in test [1] is 6.7% (inactive); in test [3], -20.9% (inactive); in test [7], -11.3% (inactive); in test [8] it was -31% (inactive). The inhibition of aggregation in test [2] was -4.7% (inactive). Also, the nuclei count was determined as 110% in test [2] and 115% in test [3]. In test [4], the fluorescence slope was -0.425 (inactive). Also, the NADPH fluorescence slope in test [5] was 1.9e-05 (inactive). In test [6], the slope is 0.00445 (inactive).
